# According to the supplement of paper PMC3334620:
# The full ranking holds about 33,000 sequences; the median of “E-score (-0.5 to 0.5)” is about -0.0014, and the highest 2% start at about 0.25. The full list was thinned out, with the highest values kept by preference.
# Molecular target: T1, Cad1 (UniProt P24813)
# T1 sequence: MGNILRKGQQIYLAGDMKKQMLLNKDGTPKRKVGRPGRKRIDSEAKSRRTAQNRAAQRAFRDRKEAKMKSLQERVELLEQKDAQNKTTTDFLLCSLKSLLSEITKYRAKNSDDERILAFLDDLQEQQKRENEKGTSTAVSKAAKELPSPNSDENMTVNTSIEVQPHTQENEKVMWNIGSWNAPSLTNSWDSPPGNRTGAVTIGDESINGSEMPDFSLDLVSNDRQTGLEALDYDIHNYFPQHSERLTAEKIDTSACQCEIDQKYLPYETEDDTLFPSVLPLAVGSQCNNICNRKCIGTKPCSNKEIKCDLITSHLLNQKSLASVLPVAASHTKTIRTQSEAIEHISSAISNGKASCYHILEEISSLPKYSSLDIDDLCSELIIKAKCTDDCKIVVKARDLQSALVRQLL
# Experiment: PBM E-score (8-mer binding enrichment) (E-score (-0.5 to 0.5)); higher = stronger / more preferred TF binding
# Settings: protein concentration: 100 nM; construct: GST-full length
# Protocol: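 Universal 'all 10-mer' protein binding microarrays (Agilent AMADID 015681) probed with GST-tagged S. cerevisiae TFs (full-length or DBD) made by in vitro transcription/translation (PURExpress), about 100-200 nM. Bound TF was detected with fluorescent anti-GST. Each ungapped 8-mer (which stands for itself and its reverse complement) is scored by the PBM enrichment score (E-score), a modified Wilcoxon-Mann-Whitney statistic from -0.5 to +0.5, computed with the Universal PBM Analysis Suite. Scale: above 0.35 generally sequence-specific binding.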
row,Sequence,PBM E-score
1,CTTCCATA,-0.244
2,ATGATATC,0.0971
3,ACAACCAC,0.056
4,AAGCACAG,0.0641
5,CTCCGCAG,0.00742
6,CTTTCACA,0.209
7,AGTTCATA,0.101
8,ATACTTGC,0.0566
9,GCATGACA,0.0476
10,CGAACAAA,0.28
11,CCCAAGAG,-0.132
12,GACAAATC,0.306
13,ACGCCTAT,-0.161
14,AACCTCAC,-0.112
15,AACCCCAT,-0.107
16,CACTAACC,0.0546
17,GTGACTCA,-0.0941
18,CATATTTC,0.0121
19,AATATATT,0.322
20,ATTTGTGC,0.148
21,GATTAGGA,-0.0959
22,CCGCCGTC,0.117
23,GGATGCAC,-0.0779
24,CGTAATCA,0.336
25,AACCAATT,0.297

row,Sequence,PBM E-score
1,GGTTAGAA,-0.111
2,AATCGCGC,0.327
3,TAGTTATA,0.068
4,CGTAGATA,0.113
5,AAGAACCA,-0.00253
6,TGGAGTAA,0.149
7,ATAATACA,0.263
8,CCGATCGA,0.0111
9,TGATTACA,0.275
10,TACTAGAA,0.0443
11,CGAGCGAG,0.258
12,CATCGATG,0.169
13,CATACACC,0.00325
14,GTTTGTAA,0.137
15,ACTAAGCA,0.181
16,CACATGTA,0.109
17,ACCAATAT,0.306
18,CTGACAAC,0.0707
19,GATTCCTA,0.0143
20,ATGAAAAT,0.0649
21,ACTGCACT,0.0895
22,GCTTTGAA,0.108
23,AGGCCGAA,-0.0603
24,ATGTAACA,0.168
25,CTTCGCGC,0.263

row,Sequence,PBM E-score
1,ATATATAT,0.295
2,AAGCGATA,0.103
3,CACCATCA,0.0657
4,AGATCGAC,0.0578
5,CCCACGGA,-0.117
6,TATAAATA,0.25
7,ATAGGCGC,0.0733
8,ATCCTTCA,-0.174
9,CCGAAATA,0.253
10,CATTCGTC,0.0375
11,CCCCGGAG,-0.2
12,GTATTGCA,-0.0639
13,AATACTCC,-0.123
14,ATTTCCAA,-0.03
15,CGTAACAC,0.124
16,ACAGCCAA,0.0312
17,GCAACGAA,0.275
18,ACGCATGC,0.283
19,CGCAGACC,-0.146
20,AGTAATCA,0.297
21,ACGGATAG,0.0118
22,CCAATCGC,0.0869
23,ATCATAAC,0.273
24,AATAAGCA,0.343
25,GCCTATAC,-0.214

row,Sequence,PBM E-score
1,AGCCGCTG,-0.0754
2,AGTCAGGG,-0.148
3,ACATAACC,-0.0477
4,CCTCAATC,0.0973
5,AGTACACA,0.0961
6,CGAACGCC,-0.0886
7,TTGGCAAA,0.121
8,AAATTACG,-0.00187
9,GTGGACTA,0.144
10,CACAATTA,0.00794
11,AATATAAA,0.251
12,GAGTCCGC,-0.377
13,GCCGCCGA,0.277
14,AAACGAAA,0.287
15,CCAAATGC,-0.0453
16,CAACGTTC,-0.009
17,CTTCGTTA,-0.0282
18,CAATCGGA,0.259
19,ATTTGTTA,0.203
20,TTCGCGAA,0.343
21,CTCGATTC,0.0642
22,CATTAACA,0.16
23,ACCTGATG,-0.134
24,CGCCGGCC,-0.124
25,CTGCGCGA,0.13

row,Sequence,PBM E-score
1,CGATGAAG,-0.0787
2,GAGTATCA,-0.045
3,ACCTAATC,0.259
4,ATCCTAGA,-0.0558
5,AAAATTAT,0.285
6,CCCACACA,0.00769
7,CAAACCGG,-0.0831
8,CGAACCGC,-0.0247
9,CCGCGCTC,0.097
10,GCGCAGTA,0.149
11,ACTCATTA,0.109
12,TCTTATAA,0.0694
13,TGTAGTAA,0.145
14,ATTAACAA,0.201
15,GCAACAGC,-0.076
16,CGATAATC,-0.016
17,GGAAGCGA,-0.0787
18,CACAGCGA,0.133
19,GATTAATA,0.354
20,AACGACCT,-0.0376
21,AGTCGGCG,0.0599
22,CACGAGCC,-0.209
23,ACCACTAT,0.0199
24,CCCCAAGG,-0.307
25,CTTTGCAA,0.0374

row,Sequence,PBM E-score
1,AACCAATC,0.0878
2,CTCTCTTC,-0.215
3,AGGACACC,0.00026
4,CTTTCATC,0.0102
5,AAATTAGT,0.273
6,TAATATGA,0.133
7,CTGGCCAC,0.00652
8,AAATTATG,0.255
9,TATACCAA,0.0311
10,AAGTAAGA,-0.215
11,AGTAAGCA,0.241
12,ACTTGTGG,-0.0436
13,TATTAAGA,0.0149
14,TAACACTA,0.265
15,GGTAGTAC,-0.0112
16,TCCACGGA,0.282
17,ACGGAAAC,-0.0435
18,ATTAGAGC,0.041
19,ACGATTAA,0.0443
20,AATTAGTC,0.346
21,AGATGGGA,-0.204
22,TGTGAAAA,0.103
23,TATCATGA,0.16
24,CAAATTTG,0.33
25,AGATCCTG,-0.0555

row,Sequence,PBM E-score
1,CCGCAGAA,0.179
2,AAAAATTG,-0.134
3,GAACAAAA,0.274
4,GACAAGCA,-0.021
5,CCCGGACA,0.039
6,GTTGACTA,0.0212
7,CTGACATA,0.205
8,TAACGATA,0.261
9,ATCCAACC,-0.0228
10,CTATATAC,0.27
11,AATAAATT,0.282
12,GTTATTGA,0.159
13,GGCTGACC,-0.121
14,CACGCTGA,0.143
15,AAAAGAAC,0.118
16,GAAAGTAC,-0.0278
17,GGCTAGCA,-0.135
18,AAGAGCCA,0.0145
19,AATATATG,0.236
20,CACGCACG,-0.131
21,AGTCGACC,0.107
22,AGTACTTA,-0.0184
